Screening data (PubChem BioAssay)
The entries come from a sample that favours hits as a whole.
HIV RNase H inh-1 = HIV-1 RT RNase H inhibitors, primary screen, biochemical, fluorescence | inhibition, % at 10 µM | AID 565, 2006 | Gag-Pol polyprotein (Human immunodeficiency virus type 1 group M subtype B (isolate … | RT-RNase H RNA/DNA duplex cleavage | 65,000 compounds, 1.9% hits; in the data active means inhibition above about 50%
HIV RNase H inh-2 = HIV-1 RT RNase H inhibitors, retest, confirmation, biochemical; shares compounds with HIV RNase H inh-1; Recombinant RT RNase H, fluorescent RNA/DNA duplex cleavage; inhibition, % at 10 µM; 1,000 compounds, 39% hits; in the data active means inhibition above about 48%; inconclusive means no clear call, values can overlap the other calls
Each line names hits and unclear results; the compound was inactive in the other large screens (follow-up assays come after a bar, where shown).

Cc1cc(C)nc(SCC(=O)O)n1	none
COCCn1c(SCC(=O)c2ccc(F)cc2)nnc1C(C)C	none
Cc1ccc(C(=O)N2CCCC(c3nc4c(nnn4Cc4ccccc4)c(=O)[nH]3)C2)cc1 (configuration not stated)	none
CCOC(=O)C1(c2nc(N)cs2)COC(=O)C1 (configuration not stated)	none
O=C1CN(C(=O)CCCc2c[nH]c3ccccc23)c2ccccc2N1	none
Cn1cnnc1SCC(=O)N1CCC(Cc2ccccc2)CC1	none
Cc1nn(-c2ccccc2)c2[nH]c(=O)c(CNCCN3CCOCC3)cc12	none
CCCn1c(=O)c(C(=O)Nc2cnccn2)c(O)c2ccccc21	none
COc1ccc(C(c2nnnn2C2CCCC2)N2CCc3ccccc3C2)cc1OC (configuration not stated)	none
c1ccc(-c2ccc(-c3ccccn3)nn2)nc1	HIV RNase H inh-1 83 | HIV RNase H inh-2 77
Cc1cc(C)c2c(=O)n(CC(=O)NCCCN3CCOCC3)sc2n1	HIV RNase H inh-1 90 | HIV RNase H inh-2 77
COc1cccc(-c2nnc3sc(-c4ccccc4)nn23)c1	none
CCCc1cc(C(=O)N2CCN(c3ccccc3C)CC2)cs1	none
COc1cc(C)nc(SCC(N)=O)n1	HIV RNase H inh-1 62.4 | HIV RNase H inh-2 inactive
CCCc1[nH]nc2c1C(c1ccc(OCCN3CCOCC3)c(OC)c1)C(C#N)=C(N)O2 (configuration not stated)	none
CCOC(=O)c1cc2c(ccn2C)n1CC(=O)N1CCC(Cc2ccccc2)CC1	none
Cc1ccc(-c2csc3nnc(SCC(=O)Nc4cccc(C)n4)n23)cc1	none
O=C(Nc1sc2c(c1C(=O)O)CCC2)c1cccs1	none
Cc1ccc(-c2ccc(=O)n(CC(=O)N3CCN(c4cccc(C)c4)C(C)C3)n2)cc1 (configuration not stated)	none
Cc1csc(NC(=O)C2CCCN(S(=O)(=O)c3ccc(Br)s3)C2)n1 (configuration not stated)	none
COc1ccc(NC(=O)CSc2nc3sc(C)c(C)c3c(=O)n2Cc2ccco2)cc1	none
Cc1cccn2c(=O)c3cc(C(=O)N4CCc5ccccc54)n(C)c3nc12	none
CCn1c(=O)c(C(=O)NCc2cccnc2)c(O)c2ccccc21	none
Cc1ccc(S(=O)(=O)NCCN=C(CN2CCCC2)NS(=O)(=O)c2ccc(C)cc2)cc1	none
O=C(NCc1ccco1)c1cnn2c(C(F)(F)F)cc(-c3cccs3)nc12	none
Cc1ccc(OC(=O)CCc2c(C)nc3ncnn3c2C)cc1	none
CCC(Sc1nc(N)c(NC(=O)c2ccc(OC)c(OC)c2)c(=O)[nH]1)C(=O)OC (configuration not stated)	none
COc1ccc(Br)cc1/C=c1\sc2nc(-c3ccco3)nn2c1=O	HIV RNase H inh-1 73 | HIV RNase H inh-2 inconclusive
Cc1ccc2c(c1C)NC(C(=O)O)C1CC=CC21 (configuration not stated)	HIV RNase H inh-1 96.0 | HIV RNase H inh-2 68.7
COc1cccc(OC)c1-c1nn2c(-c3cc(-c4ccccc4)n[nH]3)nnc2s1	HIV RNase H inh-1 89.1 | HIV RNase H inh-2 65.7
COCCNC(=O)CSc1nc2cc(OC)c(OC)cc2c(=O)n1Cc1ccco1	none
CC12C=CC3(CN(Cc4ccccc4)C(=O)C3C1C(=O)NC1CC1)O2 (configuration not stated)	none
CC1CCCC(C)N1c1nnc(NC(=O)Cn2c(=O)oc3ccccc32)s1 (configuration not stated)	none
CCOC(=O)c1c(C)[nH]c(NC(=O)N2CCOCC2)c1C	none
O=C(c1ccc(Cl)cc1)c1ccccc1C(=O)N1CCOCC1	none
COc1cc(NS(C)(=O)=O)c(OC)cc1NC(=O)c1cccc(F)c1	none
COCCn1nnnc1C(c1ccc(O)c(OC)c1)N1CCc2ccccc2C1 (configuration not stated)	HIV RNase H inh-1 61 | HIV RNase H inh-2 inactive
COc1cc(-c2nnc3sc(-c4cccnc4)nn23)cc(OC)c1OC	HIV RNase H inh-1 76.2 | HIV RNase H inh-2 93.4
N#CC1=C(N)NC(SCC(=O)Nc2ccccc2)=C(C#N)C12CCCC2	none
COCCn1c(COC)nc2ccccc21	none
O=c1c(-c2ccccc2)[n+]([O-])c2ccccc2n1O	none
Nc1nonc1-n1nnc(C(=O)O)c1-c1cccs1	none
COc1ccc(S(=O)(=O)N2CCC(C(=O)Nc3cccc(Cl)c3)CC2)cc1OC	none
Cc1nn(-c2ccccc2)c2c1C(O)n1c(nc3ccccc31)S2 (configuration not stated)	none
COC(=O)CSc1nc2c(c(=O)n(C)c(=O)n2C)n1CCC(C)C	HIV RNase H inh-1 74 | HIV RNase H inh-2 inactive
O=C(c1ccccc1)c1ccccc1C(=O)N1CCOCC1	none
Cc1noc(C)c1CSCC(=O)OCc1nc2ccccc2c(=O)n1CC#N	none
CN(C)c1ccc(-c2nn3c(-c4ccc(Cl)cc4Cl)nnc3s2)cc1	none
COc1ccc(Cl)cc1NC(=O)CN1CCC(n2nnc3ccccc32)CC1	none
CCCc1nnc(NC(=O)CCN2C(=O)c3ccccc3C2=O)s1	none
CCN(CC)S(=O)(=O)c1ccc2c(c1)nc(SCC(=O)NC1CC1)n2-c1ccccc1OC	none
Cc1oc2nc(SCCCC(=O)NCCO)nc(N)c2c1C	none
COC(=O)c1ccc2c(c1)NC(=O)C(N1CCCC1)S2 (configuration not stated)	none
CN(Cc1cccs1)C(=O)COc1ccc(-c2nnco2)cc1	none
CC(C)(C)c1cc(Cc2ccccc2)[nH]n1	none
CCOC(=O)N1CCC(NC(=O)c2cc3ccccn3n2)CC1	none
O=C(COc1ccc(Cl)cc1)Nc1ccc2oc(-c3ccncc3)nc2c1	none
COc1ccc(C2C(C#N)=C(N)SC(N)=C2C#N)cc1OC	none
CCOc1cc(C2C(C#N)=C(N)SC(N)=C2C#N)ccc1OCCN1CCOCC1	HIV RNase H inh-1 87 | HIV RNase H inh-2 85
CCOc1ccc(-c2nnc3sc(COc4ccc(Cl)cc4)nn23)cc1	none
COc1ccc(-n2c(COc3ccc(C)cc3)nnc2SCC(N)=O)cc1	none
O=CNCC(=O)NCCc1ccc(Cl)cc1	none
COc1ccc(-c2nn3cnnc3s2)cc1OC	none
COc1ccccc1-n1cc(C(=O)NCC(=O)N2CCN(c3ccccc3)CC2)c2ccccc2c1=O	none
COC(=O)c1ccc2c(c1)NC(=O)C(N1CCCCC1)S2 (configuration not stated)	none
COc1cc(C)c(S(=O)(=O)NCc2cccs2)cc1C	none
CSc1nc2sc3c(c2c2nnnn12)CCC3	none
CSc1nc2sc3c(c2c2nnnn12)CCCC3	HIV RNase H inh-1 51.1 | HIV RNase H inh-2 inactive
NC(=O)c1c(NC(=O)c2cccs2)sc2c1CCCCCC2	HIV RNase H inh-1 57.3
COc1ccc(-c2nn3c(-c4ccncc4)nnc3s2)cc1OC	none
Cc1oc2c(c1C(=O)NC(Cc1c[nH]c3ccccc13)C(=O)O)CCCC2 (configuration not stated)	none
c1ccc(OCc2nnc3sc(-c4cccs4)nn23)cc1	none
COc1cccc(C(=O)Nc2ccc(-c3nc4ccccc4o3)c(O)c2)c1	HIV RNase H inh-1 66 | HIV RNase H inh-2 inactive
COc1ccc(C)cc1NC(=O)CSc1nnc(COc2ccc(C)cc2)n1Cc1ccco1	none
COC(=O)c1ccc2c(=O)n(Cc3ccco3)c(SCC(=O)Nc3ccc(C)c(Cl)c3)nc2c1	HIV RNase H inh-1 85 | HIV RNase H inh-2 76
CCCCn1c(SCC(=O)N2CCOCC2)nnc1-c1cccs1	none
Cc1cc(OCC(=O)NCCCN2CCOCC2)cc(C)c1Cl	none
CCn1ncc(C2=NOC(C(=O)NCc3ccccc3)C2)c1C (configuration not stated)	HIV RNase H inh-1 50 | HIV RNase H inh-2 inactive
